This is a sample that favours compounds with a hit; in the whole collection about 7.9% have one here.
HT1080-NT tox: kills 2HG-producing HT-1080-NT fibrosarcoma cells | HT-1080-NT fibrosarcoma viability, CellTiter-Glo ATP luminescence, 48 h | Potency, µM (doses to about 46.1 µM), for inactives: at the highest dose activity, negative = less viability, usual class: cytotoxic | 360,000 tested, 1.6% active;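 note: NT is the 2HG producing partner of a matched IDH1 knockdown line; 0% = DMSO-treated cells and -100% = media-only wells without cells; nearly all actives have a fitted effect of over 55% in size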
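750 cells/well, RPMI + 5% FBS; 2 h settle, compound pin-transfer, 48 h at 37 degrees C. CellTiter-Glo 10 min RT, luminescence. Normalized to DMSO and media-only wells.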
HT1080 IDH1KD tx: HT-1080 IDH1 knockdown cell toxicity (counter line). AID 686971. Potency, µM (top dose mostly 46.1 µM), for inactives: top-dose activity, negative = toxicity, actives largely listed as cytotoxic. 360,000 tested, 2% active. HT-1080 IDH1 knockdown viability, ATP luminescence, 48 h;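 note: 0% = DMSO wells and -100% = cell-free medium wells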
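In this qHTS, HT-1080 cells depleted of IDH1 are exposed for 48 h at 37 °C to compound titrations. Toxicity is scored from CellTiter-Glo luminescence, with DMSO as full viability and medium alone as none.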
KB-3-1 tox: kills parental KB-3-1 adenocarcinoma cells | AID 1347075 | Potency, µM (series often up to 46.1 µM), usual class: cytotoxic | 400,000 tested, 1.4% active | KB-3-1 viability, CellTiter-Glo ATP luminescence, 72 h; note: % is set by controls: 0 for no effect and ±100 for the full control effect; nearly all actives have a fitted effect of over 60% in size
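Viability of parental KB-3-1 cells, measured by CellTiter-Glo luminescence, followed a 72 h incubation at 37 °C with pinned compounds in phenol-red-free DMEM containing 10% FBS.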
SW480 rereplic: induces DNA re-replication in SW480 colon adenocarcinoma cells | SW480 DNA re-replication, Hoechst DNA content imaging, 48 h | Potency, µM (series often up to 46.1 µM), for the others: top-dose re-replication activation, most hits filed as activators | 340,000 tested, 1.8% active | AID 624297; note: % of control where 0% means no effect; nearly all actives have a fitted effect of over 55% in size
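Compounds, transferred as 23 nL by pin tool, were incubated with cells for 48 hr; DNA content per nucleus was then quantified by Hoechst staining and fluorescence plate imaging.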
MCF10A rerep: DNA re-replication induction in MCF 10a cells; MCF 10A DNA re-replication, Hoechst nuclear intensity, 48 h; Potency, µM (series often up to 46.1 µM), for inactives: top-dose activity, positive = re-replication, most hits filed as activators; 350,000 tested, 2.9% active; AID 624296; note: % of control where 0% means no effect; nearly all actives have a fitted effect of over 50% in size
KB-V1 MDR tox: KB-V1 MDR subline cytotoxicity. KB-V1 MDR cells viability, CellTiter-Glo, 72 h. Potency, µM (titrated, usually from 46.1 µM), most hits filed as cytotoxic. 400,000 tested, 3.4% active. AID 1347076; note: % is set by controls: 0 for no effect and ±100 for the full control effect; nearly all actives have a fitted effect of over 60% in size
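Following 72 h at 37 degrees C with compound, KB-V1 cell viability was read by CellTiter-Glo luminescence, medium being phenol-red-free DMEM plus 10% FBS; concentration-response parameters came from normalized, curve-fitted qHTS data.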
* = called active by the depositor; i = inactive; u = inconclusive; x = not tested or not shown; ! = not confirmed by another sample; [ ] = remark or other dose. Calls come from the whole dose curve; as a rule, active = well fitted curve in the direction sought with a large enough effect; inconclusive = small, poorly fitted or top-dose-only effect, or another doubt; inactive = no such curve, though single readings can be large; an effect the other way counts as inactive or inconclusive. Potency is the fitted concentration of half-maximal effect.

SMILES | HT1080-NT tox | HT1080 IDH1KD tx | KB-3-1 tox | SW480 rereplic | MCF10A rerep | KB-V1 MDR tox
Cc1ccc(NC(=O)C2CCN(S(C)(=O)=O)CC2)cc1 | 15% | -4% | i | -12% | -2% | i
Cc1cc(C)c2nc(N3CCCC(C(=O)NCc4cccc(Cl)c4)C3)sc2c1 (stereo unspecified) | x | x | i | x | x | i
CCCc1cc(=O)oc2cc(OCC(=O)NC3CC(C)(C)NC(C)(C)C3)ccc12 | 19% | 10% | i | -7% | u | i
Cc1cc(NC(=O)c2c(F)cccc2F)n(-c2nc3ccccc3[nH]2)n1 | u | 10µM* | u | 8.2µM* | 12µM* | i
Cn1cc(CN2CCC(C(O)c3cccs3)CC2)c(-c2cccc(Cl)c2)n1 (stereo unspecified) | -29% | u | i | -11% | 5% | i
CC(=O)c1cnc2c(-c3ccccc3)cnn2c1C | 18% | 12% | u | -2% | 16% | 21µM*
CN(Cc1ccccc1)C(=O)C1CCCN(Cc2cccc(Cl)c2)C1 (stereo unspecified) | u | u | u | -43% | 0.29µM* | i
Cc1cccc(C)c1N=Cc1c(O)n(-c2nccs2)c(=O)c2ccccc12 | -5% | 1% | i | 1% | 3% | 23µM*
Cc1nc2c(c(C)nn2-c2ccccc2)c(C)c1CCC(=O)Nc1ccc(CN2CCCC2)cc1 | 15µM* | 21µM* | i | u | u | u
CCCCS(=O)(=O)Nc1ccc2c(c1)ncn2C1CCCCC1 | 8% | 8% | i | 3% | 23µM* | u
CS(=O)(=O)N(CC(=O)NC1CCCCC1)Cc1ccc(Cl)cc1 | 12% | 3% | i | 0% | -2% | i
COc1cc(Nc2c3c(nc4ccccc24)CCC3)cc(OC)c1OC | 1.5µM* | 2.1µM* | 2.3µM* | 13µM* | 8.2µM* | 3.7µM*
CCN(CC)c1cc(C)c2cc(NC(=O)c3cccc(F)c3)ccc2n1 | x | x | i | x | x | u
CC(C)(C)c1ccc(Cn2nnc3c(=O)[nH]c(C4CCCN(C(=O)c5cccs5)C4)nc32)cc1 (stereo unspecified) | u | u | i | -3% | u | i
O=C(COc1ccc(S(=O)(=O)NC2CCCCC2)cc1Cl)NCc1ccc2c(c1)OCO2 | 0%[9.24 µM] | u | i | 25% | 10% | u
COc1cc(N=Nc2ccccc2C(=O)O)ccc1O | -4% | -8% | i | 1% | 18µM* | i
Cc1ccc2nc3c(cc(C(=O)NCc4ccco4)c(=N)n3C(C)C)c(=O)n2c1 | x | x | i | x | x | i
CCOc1cccc(NC(=O)C2CC(=O)N(CC)C(=Nc3ccc(F)cc3)S2)c1 (stereo unspecified) | x | x | i | x | x | u
Cn1ccc2cc(S(=O)(=O)N3CCCC(C(=O)NCc4ccc(F)cc4)C3)ccc21 (stereo unspecified) | x | x | i | x | x | i
CCOC1CCCc2oc(-c3ccc(N(C)C)cc3)c(C(=O)OC)c21 (stereo unspecified) | u | u | u | x | x | 8.2µM*
CC(=O)C1(O)Cc2c(O)c3c(c(O)c2C(OC2CC(N)C(O)C(C)O2)C1)C(=O)c1c(O)cccc1C3=O (stereo unspecified) | x | x | 0.58µM* | u | 2% | u
Cc1cccc(N(CC(=O)NC(C)c2ccccc2)S(=O)(=O)c2ccccc2)c1C (stereo unspecified) | x | x | 18µM* | x | x | u
C=CC[C@H](CC(=O)N(CCO)Cc1ccccc1)C(=O)N[C@H](COC(=O)[C@@H](CC=C)Cc1ccc(F)cc1)Cc1c[nH]c2ccccc12 | u | 21µM* | u | u | u | u
COc1ccc(C#Cc2c(C=O)n(C)c3ccccc23)cc1 | -21% | -11% | u | 21µM* | u | i
CCOc1ccc(NC(=O)N2CCC(c3ccc(C)cc3)C2)cc1 (stereo unspecified) | 6% | -2% | i | -8% | 9% | 21µM*
SMILES | HT1080-NT tox | HT1080 IDH1KD tx | KB-3-1 tox | SW480 rereplic | MCF10A rerep | KB-V1 MDR tox
O=C(O)c1cc2ccccc2c(N=Nc2cccnc2)c1O | -19% | -1% | u | 9% | u | u
COc1ccc(-c2cc(NC=O)c3ncc(-c4cccc(C(F)(F)F)c4)n3c2)cc1OC | u | 21µM* | u | x | x | u
CCc1ccc(NC(=O)C(C)OC(=O)c2cc(=O)[nH]c3ccc(S(=O)(=O)Nc4ccc(F)cc4)cc23)cc1 (stereo unspecified) | -4% | -4% | i | 9% | 21µM* | u
CC1(C)CC(=O)C(C=Nc2ccc(Cl)cn2)=C(O)C1 | 13% | 17% | i | -8% | -4% | i
COc1cc2c(cc1OC)C(c1ccc(-c3ccc(Cl)c(Cl)c3)o1)=NCC2 | u | 23µM* | 16µM*! | 18µM* | 2.3µM* | u
COc1ccc(O)c(/C=N/NC(=O)c2ccc(OCc3cccc(Br)c3)cc2)c1 | 1.6µM* | 5.2µM* | u | 4.1µM* | u | 3.3µM*
CCc1nc2ccc(C(=O)N(C)Cc3ccco3)cn2c1N(CC)Cc1cccc(Br)c1 | u | -26% | i | x | x | u
Cn1c(=O)c2c(nc(-c3ccccc3)n2C)n(Cc2ccccc2)c1=O | 18% | 20% | i | -3% | 5% | 15µM*
COc1ccccc1[C@@H]1C(c2cccc(C)c2)=NN(c2ccc(Br)cc2)[C@H]1C(=O)N1CCOC1=O | -2% | 2% | i | 21µM* | u | i
COc1cc(-c2nc3ccccn3c2NCc2ccccc2)ccc1SC1CCCCC1 | u | u | u | 29% | 26µM* | u
O=C(CN(Cc1ccccc1Cl)C(=O)c1ccc(CN2CCOCC2)o1)NCc1ccccc1 | 3% | 4% | i | 7% | 9% | 12µM*
O=S(Cc1ccc(Br)cc1)Cc1nnc(SCc2ccc(Cl)cc2)n1-c1ccccc1 (stereo unspecified) | -3% | -22% | u | -4% | u | 2.3µM*
Cc1ccc(-c2cc(-c3coc4ccccc4c3=O)c3c(n2)-c2ccccc2OC3)cc1 | x | x | i | x | x | i
CCCCOc1ccc(C(=O)NCC2(c3ccccc3)CCOCC2)cc1 | -5% | 0% | i | 18% | 28% | i
COc1ccc2oc(=O)c(-c3csc(Nc4ccc(O)cc4)n3)cc2c1 | u | u | u | u | 4.1µM* | u
Cn1c(CS(=O)Cc2c(Cl)cccc2Cl)nnc1SCc1ccc(Cl)cc1 (stereo unspecified) | -1% | u | i | -3% | 19% | 5.2µM*

Source: PubChem BioAssay (National Center for Advancing Translational Sciences (NCATS))
